This is an account of results in PubChem BioAssay (NCI).

The panel holds about 83,000 compounds, 20% with a hit somewhere; the sample as a whole holds those more often.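 Step 1: grow cells in 96-well plates. Step 2: add test compound at a single concentration. Step 3: incubate 48 h. Step 4: record percent growth.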 Values without a mark were called inactive. The source made the active and inactive calls. The calls were made as follows: active = growth percent below 10; inactive = the rest.

Some test systems named below: HCT-15 colon; HT29 colon; SNB-75 CNS; SNB-19 CNS; U251 CNS; PC-3 prostate; UACC-62 melanoma; LOX IMVI melanoma; SK-MEL-28 melanoma.
What all share (test): NCI-60 one-dose screen, 48 h (100 = growth as untreated, 0 = no growth, -100 = all killed)
Common to all, as to settings: 10 µM unless noted

Take `NC(=O)c1cc(Cl)ccc1NC(=O)COc1ccccc1`: the growth with HCT-15 colon was 33.3%; in the experiment on HT29 colon, 17.6%; in the experiment with SNB-75 CNS, 36.5%; in the experiment on SNB-19 CNS, 64.7%; with U251 CNS it was 39.7%; with PC-3 prostate, 47.3%. Further, the figures for the growth in the experiment with UACC-62 melanoma, in the experiment with LOX IMVI melanoma and with SK-MEL-28 melanoma were 56.7%, 59.4% and 69.3%, respectively.

Turning to `C[C@@H](Oc1cc(-c2cnn(C3CC4(CCCNC4)C3)c2)cnc1N)c1c(Cl)ccc(F)c1Cl` (stereo not given in full), the growth in the experiment on HCT-15 colon is 16.2%; in the experiment on HT29 colon, -47.7% (active); in the experiment with SNB-75 CNS, 10.3%; with SNB-19 CNS, 72.3%; in the experiment on U251 CNS, 29.5%; in the experiment on PC-3 prostate, 15.6%. The values for the growth in the experiment with UACC-62 melanoma, in the experiment with LOX IMVI melanoma and in the experiment on SK-MEL-28 melanoma were 14.3%, -73% (active) and -67.2% (active), respectively.

Take `COc1cc(C(=O)/C=C/c2c(-c3cccs3)nc3sccn23)cc(OC)c1OC`: the growth in the experiment with HCT-15 colon is -36.7% (active); in the experiment on HT29 colon, -13.8% (active); in the experiment on SNB-75 CNS it was -27.7% (active); in the experiment with SNB-19 CNS, 14.4%; in the experiment with U251 CNS, 0.929% (active); in the experiment with PC-3 prostate, 7.06% (active). Also, the growth in the experiment with UACC-62 melanoma is -56.4% (active); in the experiment with LOX IMVI melanoma, -68.5% (active); with SK-MEL-28 melanoma it was 16.5%.

As to `CC1(C)CC(=O)C2=C(C1)Nc1cc3c(cc1C2c1ccc(F)cc1)OCO3` (stereo not given), the growth with HCT-15 colon was 93.9%; in the experiment with HT29 colon, 93.2%; in the experiment with SNB-75 CNS, 77.3%; with SNB-19 CNS it was 96.5%; with U251 CNS, 90.6%; in the experiment on PC-3 prostate, 93.5%. Also, the growth is 98.7% in the experiment with UACC-62 melanoma, 99.1% in the experiment on LOX IMVI melanoma and 92.6% in the experiment on SK-MEL-28 melanoma.

`O=C1c2cc(S(=O)(=O)O)ccc2C(=O)c2c1cccc2[N+](=O)[O-]`: the growth with HCT-15 colon is 110%; in the experiment on HT29 colon, 104%; with SNB-75 CNS, 110%; in the experiment on SNB-19 CNS it was 106%; with U251 CNS, 99.2%; in the experiment on PC-3 prostate, 96.3%. The results for the growth with UACC-62 melanoma, with LOX IMVI melanoma and in the experiment with SK-MEL-28 melanoma were 110%, 103% and 121%, respectively.

Regarding `Cc1ccc(N(CSc2ccc(Cl)cc2)CSc2ccc(Cl)cc2)cc1`, the growth in the experiment on HCT-15 colon is 67.2%; with HT29 colon, 74.7%; in the experiment with SNB-75 CNS, 106%; in the experiment with SNB-19 CNS, 78.6%; with U251 CNS it was 47.8%; with PC-3 prostate it was 10.8%. For the same molecule, the values for the growth with UACC-62 melanoma, with LOX IMVI melanoma and in the experiment on SK-MEL-28 melanoma were 60%, -10.1% (active) and 102%, respectively.

`COc1cc(C(=O)N(C(C)C)C2CCCCC2)cc(OC)c1OC`: the growth with HCT-15 colon was 103%; with HT29 colon, 99.2%; in the experiment with SNB-75 CNS it was 87.6%; with SNB-19 CNS it was 97.9%; in the experiment with U251 CNS, 102%; in the experiment with PC-3 prostate it was 89.8%. Further, the values for the growth with UACC-62 melanoma, with LOX IMVI melanoma and in the experiment with SK-MEL-28 melanoma were 96.5%, 94.6% and 105%, respectively.

Take `CN1CCc2c(Sc3ccc(C(=O)NO)cc3)c3ccccc3n2C1`: the growth with HCT-15 colon is 75.6%; with HT29 colon, 48.9%; with SNB-75 CNS, 25.8%; in the experiment on SNB-19 CNS, 53.4%; in the experiment on U251 CNS, 23.8%; in the experiment on PC-3 prostate, 20.8%. In addition, the growth in the experiment with UACC-62 melanoma was 38.9%; with LOX IMVI melanoma, 11.6%; in the experiment on SK-MEL-28 melanoma, 14.7%.

Regarding `COc1c(Cl)ccc2c(-c3nc4cc(Cl)c(F)cc4s3)cc(=O)oc12`, the growth in the experiment on HCT-15 colon was 82%; in the experiment on HT29 colon it was 5.31% (active); in the experiment with SNB-75 CNS it was 69.3%; in the experiment on SNB-19 CNS it was 96%; in the experiment with U251 CNS, 99.1%; in the experiment on PC-3 prostate it was 84.3%. For the same molecule, the growth was 91.7% in the experiment with UACC-62 melanoma, -80.2% (active) in the experiment with LOX IMVI melanoma and 111% in the experiment on SK-MEL-28 melanoma.

Regarding `COc1cccc2c(=O)c3c(sc12)c(NCCN(C)C)nc1ccccc13`, the growth in the experiment on HCT-15 colon was 16.5%; in the experiment on HT29 colon, 3.18% (active); in the experiment with SNB-75 CNS it was -5.46% (active); with SNB-19 CNS, 36.6%; in the experiment with U251 CNS, -28.1% (active); in the experiment on PC-3 prostate, 23%. In addition, the growth is 57% with UACC-62 melanoma, -2.57% (active) with LOX IMVI melanoma and 43.9% with SK-MEL-28 melanoma.

Consider `FCOC(C(F)(F)F)C(F)(F)F`, for which the growth is 103% with HCT-15 colon; 107% in the experiment with HT29 colon; 109% with SNB-75 CNS; 108% in the experiment with SNB-19 CNS; 94.1% with U251 CNS; 106% in the experiment on PC-3 prostate. For the same molecule, the growth in the experiment on UACC-62 melanoma is 104%; with LOX IMVI melanoma, 101%; in the experiment on SK-MEL-28 melanoma, 126%.

On to `CC(=O)Nc1ccc(S(=O)(=O)N/N=C\c2ccc(Cl)c(Cl)c2)cc1`, for which the growth is 118% in the experiment on HCT-15 colon; 102% with HT29 colon; 81.7% with SNB-75 CNS; 103% in the experiment with SNB-19 CNS; 95.5% in the experiment on U251 CNS; 83.6% with PC-3 prostate. Moreover, the growth in the experiment on UACC-62 melanoma was 99.2%; in the experiment on LOX IMVI melanoma, 98.7%; with SK-MEL-28 melanoma it was 115%.

For the molecule `COc1ccc(CSc2nc3cc(OC)c(OC)cc3c(=O)n2-c2ccc(Cl)cc2)cc1`, the growth is 98.6% in the experiment on HCT-15 colon; 112% in the experiment with HT29 colon; 92.9% in the experiment on SNB-75 CNS; 99.8% in the experiment with SNB-19 CNS; 94.2% in the experiment on U251 CNS; 82% in the experiment on PC-3 prostate. Moreover, the growth in the experiment on UACC-62 melanoma was 99.4%; with LOX IMVI melanoma it was 98%; in the experiment with SK-MEL-28 melanoma, 107%.

Consider `CCOC(=O)c1c(-c2cc(OC)c(OC)c(OC)c2)csc1N`, for which the growth in the experiment on HCT-15 colon was 66.9%; in the experiment with HT29 colon, 71.9%; with SNB-75 CNS it was 84.2%; with SNB-19 CNS it was 108%; in the experiment with U251 CNS, 97.2%; in the experiment on PC-3 prostate, 88.6%. Also, the growth in the experiment on UACC-62 melanoma was 88.6%; in the experiment with LOX IMVI melanoma it was 95.4%; in the experiment on SK-MEL-28 melanoma, 91.1%.

For `Cc1nc2ccc(Cl)cc2n1C`, the growth is 113% in the experiment with HCT-15 colon; 98.8% in the experiment with HT29 colon; 103% in the experiment on SNB-75 CNS; 99.5% in the experiment on SNB-19 CNS; 99.7% in the experiment with U251 CNS; 101% with PC-3 prostate. Moreover, the values for the growth in the experiment with UACC-62 melanoma, in the experiment with LOX IMVI melanoma and in the experiment with SK-MEL-28 melanoma were 106%, 108% and 117%, respectively.
